In all, about 71,000 compounds went through this assay and about 35 (0.05%) were called active. The call rests on the fitted dose curve; in most records, active means well fitted curve in the direction sought with a large enough effect; inconclusive means small, poorly fitted or top-dose-only effect, or effect the other way; inactive means flat fitted curve, though single readings scatter. A selection follows.
Molecular target: tRNA threonylcarbamoyladenosine biosynthesis protein TsaE (Escherichia coli (strain K12)) (UniProt P0AF67)
Experiment: qHTS Assay for Inhibitors of YjeE
Settings: purified YjeE enzyme, qHTS inhibition assay
Method: NIH Molecular Libraries Screening Centers Network [MLSCN]
NIH Chemical Genomics Center [NCGC]
Assay Provider: Eric Brown, McMaster University
YjeE is an essential E.coli protein of unknown function that binds adenosine diphosphate (ADP). A complex of YjeE and BODIPY Texas Red-labeled ADP probe (Invitrogen, catalog number A22359) is incubated with library members. Inhibitors of YjeE-ADP binding are detected by a decrease in the fluorescence polarization (FP) of the fluorophore. Purified YjeE was supplied by Chand Mangat and Eric Brown, McMaster University.
NCGC Assay Protocol Summary:
2 uM probe/10 uM YjeE in columns 1, 2, 5-48. Titration of ADP control (from 40 mM, then 1:2) pin-transferred to top half of column 2. Column 1 and bottom half of column 2 are neutral.
Two and a half uL of reagents were dispensed to 1536-well Greiner black plates. Compounds and controls (20 nL) were transferred via Kalypsys PinTool. The plates were incubated for 15 min at room temperature, and then read on ViewLux (Perkin-Elmer) High-throughput CCD imager using BODIPY polarization filter set and 30 seconds exposure time. During dispense, reagent bottle was kept submerged into 4 deg C water bath and all liquid lines were covered with aluminum foil to minimize probe and protein degradation.
Keywords: NIH Roadmap, MLSCN, MLI, MLSMR, qHTS, NCGC, YjeE

outcome, inactive:
Cc1ccc(O)c(NC(=O)COc2cc(C)ccc2C)c1
COc1ccc(-c2nc3cnc(N(C)C)nc3n(Cc3cccs3)c2=O)cc1
O=C(Cl)c1ccc([N+](=O)[O-])cc1
Cc1cc(C)cc(N)c1
CCOC(=O)N1CCN(C(=O)C2CC(c3ccc(F)cc3)=NO2)CC1 (stereo unspecified)
Cc1ccc2c(c1)N(CC(=O)N1CCCc3ccccc31)C(=O)C(C)O2 (stereo unspecified)
CCOc1cccc(/C(O)=C2/C(=O)C(=O)N(CCOC)C2c2ccncc2)c1 (stereo unspecified)
CC1CC(C)CN(CC(=O)Nc2ccc(S(N)(=O)=O)cc2)C1 (stereo unspecified)
CN(c1ccc(C(=O)N2CCc3ccccc3C2)cc1)S(C)(=O)=O
COc1ccccc1N1CCN(C(=O)c2cc3c(-c4ccc(Cl)cc4)nn(C)c3s2)CC1
Cn1c(CC(=O)Nc2ccccc2)nnc1SCC(=O)c1ccccc1
Cc1nnc(NC2=NCCCCC2)o1
Cn1cc(-c2nc3cnc(N4CCNCC4)nc3n(CCc3ccccc3)c2=O)c2ccccc21
COc1cccc(Nc2ncc3ncc(=O)n(C4CC4)c3n2)c1
CNC(=O)C1(C)C=CC2(CCCCC2)N1C(C)=O (stereo unspecified)
COc1ccccc1CNc1ncnc2ccc(-c3ccc4c(c3)OCO4)cc12
COC(=O)[C@@]1(Cc2ccc(OC)cc2)[C@H]2c3cc(C(=O)N4CCCC4)n(Cc4ccc(OC(F)(F)F)cc4)c3C[C@H]2CN1C(=O)c1ccccc1
O=C(O)c1cccc(S(=O)(=O)NCCO)c1
COc1ccc(N)c(C)c1
O=C(Cn1ccc(=O)[nH]c1=O)Nc1ccc(C(=O)O)c(O)c1
COc1ccc(CC(=O)Nc2c3c(nn2-c2cccc(Cl)c2)CS(=O)C3)cc1 (stereo unspecified)
COCCCN1C(=O)C(=O)/C(=C(/O)c2ccc3c(c2)CC(C)O3)C1c1cccnc1 (stereo unspecified)
Cn1cc(-c2nc3cncnc3n(-c3ccccc3)c2=O)c2ccccc21
Cc1cc(Cl)c(S(=O)(=O)NCCC(=O)O)cc1OCC(N)=O
Cc1ccnc(SCCn2c(Br)nc3c2c(=O)[nH]c(=O)n3C)n1
CC(=NCc1ccc2c(c1)OCO2)C1=C(O)c2ccccc2C1=O
Cc1ccc2c(c1)sc1ncc(NC(=O)c3ccccc3)c(=O)n12
CCCCOc1ccc(Cl)cc1CSc1nncn1N
CCN(Cc1cc2cc(C)ccc2[nH]c1=O)S(=O)(=O)c1ccccc1
CSCC[C@H](NC(=O)NCCc1ccc(F)cc1)C(=O)O
O=C(Cn1cc2c(n1)CCCCC2)NCCN1CCOCC1
CC(=O)Nc1ccc(NC(=O)CN2CCCC(C)C2)c(Cl)c1 (stereo unspecified)
COCCn1c(=O)c(-c2cccc(F)c2)nc2cncnc21
Oc1cc2c(cc1O)CN(C(=S)NCCc1ccc(Cl)cc1)CCC2
CN=C(NC#N)NCCSCc1nc[nH]c1C
COC(=O)c1nc(NC(=O)c2ccc(Cl)cc2)n[nH]1
NC(=O)CCCC1=NS(=O)(=O)c2ccccc2N1
COC(=O)c1c(NC(=O)CSc2nncs2)sc2c1CCCCC2
CC(=O)N(CC1CCCO1)C1(C(=O)NC2CCCC2)CCCCC1 (stereo unspecified)
COc1ccc2[nH]cc(CCNc3nc(-c4cccc(NS(C)(=O)=O)c4)nc4ccccc34)c2c1
CCCCCN(C(=O)NC(=O)Nc1ccccc1OC)S(C)(=O)=O
Oc1ccc(O)c2c(O)cccc12
Cc1ccc(S(=O)(=O)NC(=O)N2CCCC(C)(C)C2)cc1
C=CCOC(=O)COCCC(C)C
CCC1=C/C(=C\c2ccc3c(c2)OCO3)C(=O)S1
COC(=O)N1CCC[C@@]2(CCN(C(=O)NC(C)C)C2)C1
O=S(=O)(NCc1ccccc1Cl)c1cnc[nH]1
CCCCn1c(SCC(=O)N2CCC(C(=O)OCC)CC2)nc2cc(S(N)(=O)=O)ccc21
CCCC(Cl)CCCC(Cl)CCC(Cl)CCC(Cl)CCC(Cl)CCCC(Cl)CCC (stereo unspecified)
Nc1ccccc1N
N[C@@H](C(=O)O)c1ccc(P(=O)(O)O)cc1
CC(=O)OC(C(=O)NCCc1ccccc1)c1cccnc1 (stereo unspecified)
COCc1[nH]nc2c1C(C1C=CCCC1)C(C#N)=C(N)O2 (stereo unspecified)
O=C(c1csnn1)N1CCC[C@@]2(CCN(Cc3nccs3)C2)C1
COc1cc(Cl)c(C)cc1NC(=O)CSc1nnc(-c2ccco2)n1CC(C)C
O=C(Nc1cccc(F)c1)N1CC2(CCN(C(=O)c3csnn3)CC2)C1
Cc1cccc(CNc2cc(-c3ccccc3Cl)ncn2)c1
COC(=O)[C@@H]1[C@H]2C[C@H]3c4[nH]c5cc(OC)ccc5c4CCN3C[C@@H]2C[C@@H](OC(=O)c2cc(OC)c(OC)c(OC)c2)[C@@H]1OC
CCOc1ccccc1NC(=O)C1CCN(S(=O)(=O)c2c(C)nn(C)c2C)CC1
C=CCN1C(=O)C(O)(CC(=O)c2ccc(Cl)cc2)c2ccccc21 (stereo unspecified)
CS(=O)(=O)N1CCCC(C(=O)N2CCOCC2)C1 (stereo unspecified)
Clc1ccccc1-c1cc(NCCN2CCOCC2)ncn1
CCc1cc2c(=O)c(-c3ccon3)c(N)oc2cc1OC
CCn1c(SCC(=O)Nc2cc(C)ccc2C)nnc1-c1cnccn1
CC1=C(C(=O)OCc2ccccc2)C(c2ccc(C(F)(F)F)cc2)NC(=O)N1CCCCCC(=O)O (stereo unspecified)
COC(=O)[C@@]1(C)C=C[C@@H](Cc2ccccc2)N1C(C)=O
O=C(Cn1cc(C(=O)c2cccs2)c2ccccc21)NCc1cccs1
O=C(c1cnccn1)N1CCC[C@@]2(CCN(Cc3ccncc3)C2)C1
COC(=O)CCCCCN1C(=O)NC(c2ccc(-c3ccccc3)cc2)C(C(=O)OCc2ccccc2)=C1C (stereo unspecified)
Cc1ccc(Br)cc1
O=C1CC(N2CCN(C(c3ccccc3)c3ccccc3)CC2)C(=O)N1 (stereo unspecified)
CCOc1ccc(C(=O)N(Cc2ccc(N(C)C)cc2)C2CCS(=O)(=O)C2)cc1 (stereo unspecified)
C/C(=C\C(=O)c1ccccc1)Nc1cccc(O)c1
Cc1cc2nc3c(=O)[nH]c(=O)nc-3n(C[C@H](O)[C@H](O)[C@H](O)CO)c2cc1C
O=C(O)c1ccc(C(=O)c2ccccc2C(=O)O)cc1C(=O)O
Cc1ccc(-c2c3c(=O)n(C)c(=O)n(C)c3cn2-n2cnnc2)cc1
C=CC(=O)OCCOCCOCCOCCOC(=O)C=C
CCOc1ccc2c(c1)cc(CN(C(=O)CC)C1CCCCC1)c1nnnn12
Cc1nc2cnc(N3CCNCC3)nc2n(Cc2ccc(F)cc2)c1=O
COc1ccc2c(=O)cc(-c3ccccc3)oc2c1O
C=CCn1c(SCc2csc(C)n2)nc2scc(-c3ccc(C)o3)c2c1=O
C=CC(=C)CCC=C(C)C
Cc1ccc(NC(=O)N2CCC(C(=O)NCc3ccc(F)cc3)CC2)cc1
O=C(NCc1ccccc1)[C@H]1C[C@@H]1[C@H](NP(=O)(c1ccccc1)c1ccccc1)c1ccccc1
O=C1C(c2[nH]c3ccccc3c2O)=Nc2ccccc21
COc1c(C)c2c(c(O)c1C/C=C(\C)CCC(=O)O)C(=O)OC2
Fc1ccc2nc(-c3ccccc3)nc(SCc3nnc(-c4ccccc4)o3)c2c1
Cc1cc(Cl)ccc1OCC(=O)Oc1c(Cl)c(Cl)c(Cl)c(Cl)c1Cl
CCN(CC)CCCCn1c(-c2ccccc2)nc2c(N3CCOCC3)nc(C)nc21
CCNC(=O)CCc1nc(-c2ccc(C(C)(C)C)cc2)no1
c1cncc(CNc2ccnc(-c3ccc4c(c3)OCO4)n2)c1
Cc1cc(C)c2c(c1)c(C)cc1nnc(SCC(=O)NCc3ccco3)n12
Cc1ccc(-c2noc(-c3ccccc3C(=O)NCC3CCCO3)n2)cc1 (stereo unspecified)
c1ccc2c(c1)-c1ccccc1C2N1CC2CCC(CC2)C1
CCC(=O)Nc1ccc(C(=O)Nc2ccc3c(c2)C(=O)N(CC2CCCO2)C3=O)cc1 (stereo unspecified)
CSCC[C@H](NC(=O)NCc1cccs1)C(=O)O
Cc1cccn2c(=O)c3cc(C(=O)N4COCC4(C)C)n(C)c3nc12
CCC[C@@H]1C[C@@]1(CCC)[C@@H](NC(=O)c1ccccc1)c1ccc(C(=O)OC)cc1
Cc1nc(CNS(=O)(=O)c2ccc(Oc3ccccc3)cc2)cs1
O=C(c1csnn1)N1CCC2(CCN(Cc3nccs3)CC2)CC1
CC1(C)CCCC2=C1CC1C(=O)N(c3ccccc3)C(=O)C1C2 (stereo unspecified)
COc1ccc(-c2cc(C(=O)NC(C(=O)O)C(C)C)c(C)o2)cc1OC (stereo unspecified)
Cc1ccc(-c2nnn(CC(=O)N(CCO)C(C(=O)NC(C)(C)C)c3ccncc3)n2)cc1 (stereo unspecified)
Cc1ccc(NC(=O)CCNS(=O)(=O)c2ccc3c(c2)oc(=O)n3C)cc1C
CCC/C=C(\CCC)C(NC(=O)Cc1ccccc1)c1ccc(C(=O)OC)cc1 (stereo unspecified)
O=C1CC(c2cccc(Br)c2)C2=C(CCCC2=O)N1 (stereo unspecified)
COc1ccc(-c2nc3cnc(Oc4ccccc4)nc3n(Cc3cccs3)c2=O)cc1
Oc1c(CN2CCOCC2)ccc(CN2CCOCC2)c1O
CC(=O)CSc1nnc(CSc2ncccn2)n1C1CCCCC1
CCN1CCN(C(=O)CN(C)S(=O)(=O)c2ccc(OC)cc2)CC1
CCOc1ccc(S(=O)(=O)n2ccnc2)c2ccccc12

From PubChem BioAssay AID605 (National Center for Advancing Translational Sciences (NCATS), 2007)
